GSH bead fluor: GSH bead compound fluorescence profile; fluorescence (KMESF) at 10 µM; GSH beads flow cytometry, compound fluorescence 488/530 nm; stronger effect = higher value; actives 0.25% (n = 190,000); in the data active means fluorescence above about 89;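 further: glutathione beads carrying GST-tagged Bcl family fusion proteins plus one bare bead set; values are compound well signal with DMSO vehicle wells as background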
RGS4-Gao reg: modulates binding of RGS4 to human Galphao | actives 0.33% (n = 220,000) | Multiplexed bead flow cytometry; actives lie on both sides | AID 1415 | binding response (% of control), % at 10 µM; in the data active means binding response below about 49% or above about 150%; inactive means in between;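 further: fluorescent Galphao activated with aluminum fluoride binding bead-coupled RGS4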
RGS16-Gao: modulates binding between human RGS16 and Galphao | bead-based flow cytometry RGS16-Galphao binding, fluorescence; actives lie on both sides | binding response (% of control), % at 10 µM | actives 0.38% (n = 220,000) | AID 1441; call rule not given here;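 further: Galphao activated by GDP with aluminum fluoride before binding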
Avidin fluor: compound fluoresces at 488/530 nm on avidin beads | fluorescence (KMESF) at 10 µM | actives 0.38% (n = 220,000) | compound fluorescence 488/530 nm, flow cytometry; stronger effect = higher value; in the data active means fluorescence above about 47
RGS7-Gao reg: regulators of human RGS7-Galphao interaction. P09471. Multiplexed bead flow cytometry, RGS7-Galphao binding; actives lie on both sides. binding response (% of control), % at 10 µM. actives 0.35% (n = 220,000); in the data active means binding response below about 49% or above about 150%; inconclusive means no clear call, values can overlap the other calls; inactive means in between;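 further: fluorescent Galphao held in activated GDP-AlF4 state binding bead-coupled RGS7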
RGS8-Gao reg: human RGS8-Galphao interaction regulation | P09471 | multiplexed bead flow cytometry, RGS8-Galphao binding; actives lie on both sides | response (percent of control binding), % at 10 µM | actives 0.34% (n = 220,000) | AID 1423; in the data active means response below about 60% or above about 140%; inactive means in between;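 further: Galphao activated as the GDP aluminium fluoride complex binding bead-coupled RGS8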
* marks the source's active call; other numbers are inactive results; ? = inconclusive; · = no result shown. Compounds with a hit are over-represented: about 1.2% of the library has one in this group of screens.

SMILES | GSH bead fluor | RGS4-Gao reg | RGS16-Gao | Avidin fluor | RGS7-Gao reg | RGS8-Gao reg
CC(=O)c1ccc(OC(C)C)c(Cc2c(O)[nH]c(=S)[nH]c2=O)c1 | 44 | 100 | 79 | 5 | 95 | 98
CN1CCN(c2cc([N+](=O)[O-])ccc2Cl)CC1 | 14 | 103 | 100 | 10 | 101 | 103
CN(C)P(=O)(NC(=O)c1cccn1C)N(C)C | 8 | 104 | 102 | 14 | 105 | 102
O=C1/C(=C/c2ccccc2Cl)N2CCC1CC2 | · | 100 | 108 | 5 | ? | 104
NS(=O)(=O)c1ccc(N2CCNCC2)cc1 | 11 | 99 | 102 | 9 | ? | 98
O=C(COc1ccc2ccccc2c1)N1CCN(CC2CC3C=CC2C3)CC1 (stereo not drawn) | 17 | 100 | 110 | 50* | 112 | 104
CC1(C)CSC(Nc2ccc(F)c(Cl)c2)=N1 | 253* | 104 | 109 | 7 | 103 | 105
C=CCn1c(O)c(C(CC)=NCCc2ccccc2)c(=O)[nH]c1=O | 56 | 99 | 98 | 8 | 98 | 98
CC1(C)CN=C(Nc2ccc(F)c(Cl)c2)S1 | · | 105 | 105 | 3 | ? | 102
CC(C)CN1CCN(Cc2ccc(C(F)(F)F)cc2)CC1CCO (stereo not drawn) | · | 99 | 99 | 9 | ? | 96
C=CCn1c(O)c(C(C)=NCCc2ccccc2)c(=O)[nH]c1=O | 24 | 99 | 99 | 51* | 99 | 102
O=C1CN=C(c2ccccc2)c2cc(Br)ccc2N1Cc1cc(=O)n2ccccc2n1 | 184* | 106 | 111 | 23 | 107 | 104
COc1ccccc1-n1c(O)c(C=Nc2c(C)n(C)n(-c3ccccc3)c2=O)c(=O)[nH]c1=O | 261* | 99 | 100 | 8 | 102 | 102
O=c1oc2ccccc2c(O)c1[C@H]1c2ccc(O)cc2Oc2c1c(=O)oc1ccccc21 | · | 98 | 95 | 7 | ? | 101
CN(C)CCN=Cc1c(O)n(-c2cccc(C(F)(F)F)c2)c(=O)[nH]c1=O | 266* | 100 | 109 | 10 | 97 | 98
CCOC(=O)c1c(C)n(Cc2ccc3c(c2)OCO3)c2ccc(O)cc12 | 249* | 94 | 95 | 7 | 92 | 97
COC(=O)c1c(C)n(Cc2ccc3c(c2)OCO3)c2ccc(O)cc12 | 49 | 106 | 113 | 41 | 104 | 100
Brc1ccc(CN2CCNCC2)s1 | 269* | 100 | 101 | 8 | 100 | 99
CCC(=NCCN1CCOCC1)c1c(O)n(-c2ccccc2C)c(=O)[nH]c1=O | 26 | 105 | 150 | 11 | 106 | 110
O=c1[nH]c(O)c(/C=C2\C=NN=C2c2ccccc2)c(=O)[nH]1 | 266* | 93 | 84 | 5 | 87 | 84
O=S(=O)(F)c1ccc2nc(-c3cccc(Sc4ccccc4)c3)cc(Cl)c2c1 | · | 104 | 102 | 8 | ? | 101
CN(C)P(=NC(=S)c1cccn1C)(N(C)C)N(C)C | 27 | 107 | 107 | 58* | 116 | 101
COc1ccc(C(=O)C23CN4CN(CN(C4)C2)C3)cc1 | 10 | 102 | 113 | 51* | 116 | 104
CS(=O)(=O)NNP(=O)(NNS(C)(=O)=O)NC(=O)c1ccc(Br)cc1 | · | 103 | 99 | 6 | ? | 101
C=CCn1c(O)c(C=NCCN(C)C)c(=O)[nH]c1=O | 4 | 93 | 97 | 16 | 93 | 102
SMILES | GSH bead fluor | RGS4-Gao reg | RGS16-Gao | Avidin fluor | RGS7-Gao reg | RGS8-Gao reg
CC1CN(c2cc([N+](=O)[O-])ccc2Cl)CC(C)N1 (stereo not drawn) | 29 | 102 | 100 | 10 | 101 | 98
Cc1ccc2c(c1)CC1(CN2C)C(=O)NC(=O)N(c2ccc(C)c(C)c2)C1=O (stereo not drawn) | 256* | 113 | 143 | 6 | 109 | 118
CC(=NCCN1CCOCC1)c1c(O)n(-c2ccccc2C)c(=O)[nH]c1=O | 12 | -2.9* | 3.0* | · | 9.2* | 28*
Cc1ccc(NP(=O)(Oc2ccccc2F)Oc2ccccc2F)cc1 | 20 | 98 | 98 | 48* | 107 | 97
S=C1CN=C(c2ccccc2Cl)c2cc(Cl)ccc2N1 | 119* | 95 | 100 | 5 | 94 | 100
CC(C)N1CC=C(c2c[nH]c3ccccc23)CC1 | 19 | 95 | 97 | 22 | 98 | 96
